# Reference: article PMC4336329 (PLoS ONE, 2015)
# Out of some 310,000 compounds screened, about 14,000 (4.5%) showed an effect of 50% or more. The effect is printed as a negative number. This excerpt belongs to a sample that is enriched for strong results.
# Molecular target: human ether-à-go-go-related gene (hERG) potassium channel (human, UniProt Q12809)
# Assay: primary screen, population patch clamp on CHO cells stably expressing hERG; higher = less effect of the substance
# 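Also: peak tail current of the secondary pulse compared with the same well before compound.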
# Sequence of human ether-à-go-go-related gene (hERG) potassium channel (Q12809 whole entry, looked up): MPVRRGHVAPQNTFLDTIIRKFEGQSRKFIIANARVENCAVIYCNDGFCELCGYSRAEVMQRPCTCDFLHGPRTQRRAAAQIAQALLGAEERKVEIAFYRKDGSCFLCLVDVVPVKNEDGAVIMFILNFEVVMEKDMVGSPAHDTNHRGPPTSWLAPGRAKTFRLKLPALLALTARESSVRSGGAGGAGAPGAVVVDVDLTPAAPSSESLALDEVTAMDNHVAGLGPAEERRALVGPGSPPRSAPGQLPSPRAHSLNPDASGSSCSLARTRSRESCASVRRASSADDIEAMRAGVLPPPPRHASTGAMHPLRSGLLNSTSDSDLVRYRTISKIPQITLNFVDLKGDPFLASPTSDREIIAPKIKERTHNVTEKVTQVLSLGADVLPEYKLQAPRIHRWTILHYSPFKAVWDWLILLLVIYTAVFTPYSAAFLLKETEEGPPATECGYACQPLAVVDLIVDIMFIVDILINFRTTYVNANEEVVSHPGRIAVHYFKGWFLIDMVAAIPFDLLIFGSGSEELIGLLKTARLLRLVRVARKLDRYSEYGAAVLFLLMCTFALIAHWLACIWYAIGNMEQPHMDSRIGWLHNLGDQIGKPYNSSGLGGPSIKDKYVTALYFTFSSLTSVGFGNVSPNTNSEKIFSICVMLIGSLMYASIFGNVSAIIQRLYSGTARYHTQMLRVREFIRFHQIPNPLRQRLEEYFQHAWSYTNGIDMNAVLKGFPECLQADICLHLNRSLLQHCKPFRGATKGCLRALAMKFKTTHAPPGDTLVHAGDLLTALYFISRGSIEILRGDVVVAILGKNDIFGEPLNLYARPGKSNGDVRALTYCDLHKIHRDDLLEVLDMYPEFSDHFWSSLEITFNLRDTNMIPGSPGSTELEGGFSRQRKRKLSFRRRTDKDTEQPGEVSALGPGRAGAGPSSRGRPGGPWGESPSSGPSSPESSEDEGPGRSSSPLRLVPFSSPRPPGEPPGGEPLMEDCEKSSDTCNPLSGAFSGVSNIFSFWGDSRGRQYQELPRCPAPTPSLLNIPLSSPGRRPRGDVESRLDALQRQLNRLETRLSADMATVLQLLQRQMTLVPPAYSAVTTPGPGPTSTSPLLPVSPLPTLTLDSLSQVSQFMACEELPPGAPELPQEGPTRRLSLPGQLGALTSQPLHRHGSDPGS
row,SMILES,"hERG current change (%, negative = inhibition) at 10uM [%]"
1,CC(=O)c1cccc(NC(=O)c2ccc(NC(=O)CC3SC(N4CCCCC4)=NC3=O)cc2)c1 (centres unmarked),10.3
2,CCOc1ccc(N(CC(=O)NC2CCCCC2)C(=O)CCC(=O)Nc2nc(C)cs2)cc1,-50.6
3,O=C(COc1ccccc1)Nc1cc(S(=O)(=O)N2CCOCC2)ccc1N1CCCC1,-8.47
4,CC1(C(=O)NCCCN2CCOCC2)Oc2cccnc2NC1=O (centres unmarked),13.2
5,N#CCC(=O)Nc1ccc(C(=O)OCC(=O)Nc2ccccc2-c2ccccc2)cc1,9.2
6,Cc1ccc(C(=O)N/C(=C\c2ccc(-c3cccc([N+](=O)[O-])c3)o2)C(=O)NCCCN(C)C)cc1,-67.6
7,COc1ccc(OC)c(-n2nnnc2SCC(=O)Nc2nc(C)c(C)s2)c1,-1.73
8,COc1ccc(CNCc2ccncc2)c(OC)c1.Cl,-0.685
9,CCOCCn1c(CN(Cc2ccccc2)Cc2ccccc2)nc2c1c(=O)n(C)c(=O)n2C,-45.6
10,O=C(/C=C/c1ccc(Cl)cc1)NC(=S)N1C[C@H]2C[C@H](C1)c1cccc(=O)n1C2,-53.1
11,Cc1ccc(Nc2ccccc2)nn1,18.6
12,CCOC(=O)C1CCN(S(=O)(=O)Cc2ccccc2)CC1,-8.61
13,Clc1ccc(Cc2ccccc2)nn1,4.59
14,O=C(COC(=O)CCCN1C(=O)c2cccc3cccc(c23)C1=O)Nc1ccc(Cl)cc1,3.07
15,O=C(COc1cc(Cl)ccc1Cl)Nc1ccc2[nH]c(=O)[nH]c2c1,12.8
16,Fc1ccc(-n2nnc(-c3ccccc3Cl)n2)cc1,12.2
17,CS(=O)(=O)c1ccccc1C(=O)Nc1cc2c(cc1C(=O)O)OCCCO2,-57.3
18,COc1ccccc1N1CCN(C(=O)CCn2c(=O)[nH]c3ccsc3c2=O)CC1,8.71
19,O=C(CN1CCCc2ccccc21)N/N=C/c1ccc(O)cc1O,-29.1

row,SMILES,"hERG current change (%, negative = inhibition) at 10uM [%]"
1,COc1ccc(C(=O)N2CCN=C2SC)cc1,1.04
2,O=C(c1ccc(F)cc1)N1CCC(C(=O)N2CCN(S(=O)(=O)c3cccc([N+](=O)[O-])c3)CC2)CC1,-34.5
3,c1ccc(N2CCN(c3nc(-c4ccccn4)nc4ccccc34)CC2)cc1,-73.9
4,CCCCNC(=O)CC1N=C2c3ccccc3N=C(SCC(=O)Nc3ccccc3C)N2C1=O (centres unmarked),-0.929
5,C[C@@H]1CN(C(=O)c2cc(COc3cccc(C(F)(F)F)c3)on2)C[C@H](C)O1,8.11
6,Br.O=C(CN1CCCCC1)c1ccc(OC(F)F)cc1,-69.6
7,COc1ccc(/C=C(/NC(=O)c2ccc([N+](=O)[O-])cc2)C(=O)NCCCN(C)C)cc1,-93.4
8,COc1ccc(NC(=O)CN2CC(c3ccccc3)CC2=O)cc1OC (centres unmarked),8.33
9,COc1ccccc1S(=O)(=O)Cc1ccc(C(=O)NCCN2CCCCCC2)o1,2.78
10,CN(CC(=O)Nc1ccccc1Cl)C(=O)COC(=O)C1CC1,-2.87
11,CC(=O)Nc1ccccc1NC(=O)c1ccc(C)cc1C,23.7
12,Cc1ccc2c(c1)C1CN(C)CCC1N2C(=S)Nc1ccc(Cl)cc1Cl (centres unmarked),-34.2
13,Cc1cccc(C)c1NC(=O)C(c1ccccc1)N1CCN(C(=O)c2ccco2)CC1 (centres unmarked),-22.8
14,O=C(Cn1c(CO)nc2ccccc21)Nc1cc(C(F)(F)F)ccc1N1CCOCC1,1.37
15,O=C(c1ccncc1)N1CCN(S(=O)(=O)c2ccc(F)cc2)CC1,15.2
16,C=Cc1ccc2c(c1)OCCOCCOCCOCCOCCO2,-71.2
17,COc1ccc(Cl)cc1Nc1nc(C)cc(C)c1C(N)=O,14.3
18,COc1ccc(-c2nsc3c(N4CCCCC4C)ncnc23)cc1 (centres unmarked),33.3
19,COC(=O)c1cc(CSc2ncnc3sccc23)oc1C,16.6

row,SMILES,"hERG current change (%, negative = inhibition) at 10uM [%]"
1,O=C(Nc1c2c(nn1-c1ccccc1)CS(=O)C2)c1ccco1 (centres unmarked),7.5
2,O=C(C1CCN(c2ncnc3c2nc2n3CCCCC2)CC1)N1CCN(c2cccc(Cl)c2)CC1,-36.7
3,COCCCNCCOCCOc1ccc(Cl)cc1Br.O=C(O)C(=O)O,-51.9
4,Cc1ccc(-c2csc(NC(=O)CSc3nc(C)cc(=O)[nH]3)n2)cc1,1.07
5,O=C(N/N=C/c1cccnc1)c1ccc([N+](=O)[O-])cc1,-7.74
6,COc1cc(OC)c(C(=O)NCCCn2ccnc2)cc1OC.Cl,13
7,COc1ccc(CNC(=O)C2CCN(S(=O)(=O)c3cccnc3)CC2)cc1,12.9
8,CN(C)S(=O)(=O)c1cccc(NC(=O)COC(=O)c2ccc3c(c2)OCO3)c1,-19.4
9,O=C(NCc1cccnc1)Nc1cccc(Cl)c1,15
10,O=C(Nc1cccc(C(F)(F)F)c1)c1c(O)c2ccccc2[nH]c1=O,16
11,CC(=O)c1ccc(NC(=O)C2=CC(c3cccs3)=NS(=O)(=O)N2C)cc1,-0.218
12,CCOC(=O)C1(CCc2ccccc2)CCN(Cc2ccc3c(c2)OCCO3)CC1,-84.4
13,C=CCc1cc(Cl)ccc1OCCN(C)C.O=C(O)C(=O)O,-42
14,CN(C)S(=O)(=O)n1cc(/C=C(\NC(=O)c2ccccc2Cl)C(=O)N2CCOCC2)c2ccccc21,-7.07
15,O=C(Cn1c(C(=O)NCCCN2CCOCC2)cc2sccc21)c1ccccc1,-16.5
16,CCOC(=O)C1=C(C)OC(N)=C(C#N)C1c1cc2ccccc2nc1N1CCCCC1 (centres unmarked),6.3
17,O=[N+]([O-])c1ccc(/C=N/N2CCN(Cc3ccccc3)CC2)cc1,-56.3
18,COc1cccc(NC(=O)Cc2ccccc2)c1,-3.98
